This is part of a sample that, as a whole, favours compounds with a hit. Of some 83,000 tested, about 20% had one in any assay.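 Values shown are percent growth following 48 h exposure of cells in 96-well plates to a single concentration of compound; below 10 was considered active.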 Unmarked numbers belong to inactive results. Calls of active or inactive are those of the source.
Assays:
Experiment in all cases: NCI-60 one-dose screen, 48 h (100 = growth as untreated, 0 = no growth, -100 = all killed)
SK-MEL-2 melanoma = conditions: 10 µM unless noted
EKVX NSCLC = conditions: 10 µM unless noted
SN12C renal = conditions: 10 µM unless noted
UO-31 renal = conditions: 10 µM unless noted
TK-10 renal = conditions: 10 µM unless noted
ACHN renal = conditions: 10 µM unless noted
CAKI-1 renal = conditions: 10 µM unless noted
A498 renal = conditions: 10 µM
HL-60(TB) leukemia = conditions: 10 µM unless noted
CCRF-CEM leukemia = conditions: 10 µM unless noted

| Compound | growth (SK-MEL-2 melanoma) | growth (EKVX NSCLC) | growth (SN12C renal) | growth (UO-31 renal) | growth (TK-10 renal) | growth (ACHN renal) | growth (CAKI-1 renal) | growth (A498 renal) | growth (HL-60(TB) leukemia) | growth (CCRF-CEM leukemia) |
| --- | --- | --- | --- | --- | --- | --- | --- | --- | --- | --- |
| COc1cc(NC(C)CCCNC2CN3CCC2CC3)c2ncccc2c1 (stereo unspecified) | 91.7% | 71.2% | 86% | 38.3% | 79.8% | 84.9% | 78.1% | 57.2% | 65.9% | 77.7% |
| O=C(CCCC1CCCCC1)OCC(Cl)(Cl)Cl | 109% | 105% | 106% | 91.1% | 98.7% | 110% | 102% | 60.6% | 100% |  |
| O=C1C=C2C(=CCOC2O)O1 (stereo unspecified) | 10.4% | 103% | 35.1% | -11.6% (active) | -37.2% (active) | -18.7% (active) | -13.2% (active) | 107% |  |  |
| CNC(=O)Oc1ccc(N(C)C)cc1C(C)C | 103% | 95.5% | 98.2% | 88.7% | 95% | 99.4% | 40.9% | 101% | 130% |  |
| CN1CCC(O)(c2ccc(F)cc2)C(C(=O)c2ccc(F)cc2)C1 (stereo unspecified) | 91.2% | 106% | 104% | 84.7% | 110% | 101% | 104% | 104% | 134% | 85.2% |
| COC(=O)[C@@H](C)C[C@H](Cc1ccccc1)NC(=O)c1csc([C@@H](C[C@H](C(C)C)N(C)C(=O)[C@@H](NC(=O)C23CC(NC(C)=O)(C2)C3)C2CC2)OC(C)=O)n1 | 49% | 78.8% | 51.7% | 95.4% | 77.1% | 96.2% | 95.3% | 48.3% | -17.2% (active) | 9.99% (active) |
| CC12CCC(O)CC1=CCC1C2CCC2(C)C(O)CCC12 (stereo unspecified) | 110% | 71.9% | 105% | 98.5% | 105% | 107% | 93.2% | 81.1% | 115% | 94.9% |
| COC1=CC(=O)O[C@@H](/C=C/c2ccc3c(c2)OCO3)C1 | -20.1% (active) | 114% | 100% | 87.5% | 102% | 110% | 107% | 59.2% | 114% | 61.2% |
| CN1C(=O)C23CC4(C56CC78SSC(CO)(C(=O)N7C5Nc5ccccc56)N(C)C8=O)c5ccccc5NC4N2C(=O)C1(CO)SS3 (stereo unspecified) | -84.6% (active) | -62.3% (active) | -100% (active) | -100% (active) | -90.2% (active) | -100% (active) | -98.7% (active) | -98.9% (active) | -63.1% (active) | -11.2% (active) |
| CCCCCCC(=O)NC1=C(N2CC2)C(=O)C(NC(=O)CCCCCC)=C(N2CC2)C1=O | 73% | 78.3% | 41.7% | 43.1% | 75.5% | 32.9% | 45.6% | 66.9% | 16.8% | 50.7% |
| Nc1nnnc2nc[nH]c12 | -16.8% (active) | 8.89% (active) | 10.9% | 3.57% (active) | 33.3% | 2.18% (active) | -11.1% (active) | 12.7% | -4.59% (active) | 0.72% (active) |
| C[n+]1c(/C=C/c2ccc(N(CCCl)CCCl)cc2)sc2ccccc21 | 74.1% | 83.4% | 37.4% | 96.7% | 96.7% | 78.8% | 99.4% | 84.9% | 18.3% | 27.9% |
| COc1ccc(/C=C\c2cc(OC)c(OC)c(OC)c2)cc1NC(=O)/C=C/c1cc(OC)c(OC)c(OC)c1 | 47% | 61.6% | 71.6% | 31.9% | 82% | 53.9% | 31.5% | -3.68% (active) | 15.7% | 39.2% |
| CCCCN(CCCC)P(=O)(Oc1ccccc1)Oc1ccccc1 | 43.4% | 59% | 59.9% | 42.2% | 78.5% | 80.8% | 32.4% | 93.8% | 32.5% | 61.9% |
| COC(=O)[C@@H](C)C[C@H](Cc1ccccc1)NC(=O)c1csc([C@@H](C[C@H](C(C)C)N(C)C(=O)[C@@H](NC(=O)[C@H]2CCCCN2C)C2CC2)OC(C)=O)n1 | 5.26% (active) | 42.3% | 43.5% | 39% | 38.6% | 19.6% | 36.9% | 2.41% (active) | -26.3% (active) | 7.66% (active) |
| C[CH2][Sn]([Cl])([Cl])[CH2]C.Oc1ccccc1C=NCCN=Cc1ccccc1O | 116% | 96.9% | 101% | 72.8% | 117% | 97.5% | 86.5% | 103% | 113% | 92.5% |
| Fc1ccc(N2COOC3(OOC2)C2CC4CC(C2)CC3C4)cc1 | 88.8% | 79.4% | 101% | -74.9% (active) | 93% | 59.7% | 26% | 90.1% | 74% | 94.2% |
| C[Se]C(=O)c1ccccc1OC(C)=O | 75.4% | 33.2% | 69% | 33% | 27.5% | 85.9% | 64.4% | 66.5% | 32.8% | 63.3% |
| COC1OC(CO)C(O)C(O)[CH]1[Hg][O]C(C)=O (stereo unspecified) | 107% | 111% | 88.5% | 101% | 111% | 98.5% | 101% | 106% | 94.6% | 96.1% |
| CCn1c2ccccc2c2cc(C(=O)c3cccc4c3CCCN4)ccc21 | 99.5% | 99.3% | 93.7% | 94.1% | 107% | 102% | 99.3% | 112% | 110% | 120% |
| C=CC1=C[C@@H]2[C@@H]3O[C@]4(CC[C@H](O4)[C@@H](C)C[C@@H](O)C3=O)C[C@H](O)C3=NCC[C@@]32CC1 | -45.1% (active) | -29.1% (active) | -15% (active) | -38.8% (active) | -21% (active) | -64.8% (active) | -11.4% (active) | -82.6% (active) | -5.3% (active) | 4.16% (active) |
| Cc1cnc(/C=C/C(=O)O)cc1-c1cc2c(cc1C)C(C)(C)CCC2(C)C | 74.4% | 46% | 90.5% | 68.4% | 113% | 81.7% | 79% | 105% | 63.3% | 85% |
| CCC(CC)CC1(C)CC2(C)CCOC2OO1 (stereo unspecified) | 94.9% | 103% | 102% | 88.8% | 98% | 111% | 95.7% | 90.8% | 111% | 103% |
| CC12CC=CCC1CCC1C2CCC2(C)C(c3ccc(=O)oc3)CCC12O (stereo unspecified) | -33.6% (active) | -85.1% (active) | -13.1% (active) | -91.4% (active) | -62.2% (active) | -90% (active) | -57% (active) | -22.7% (active) | -14% (active) | 1.08% (active) |
| CSc1nc(Cl)cc(N2CC2)n1 | 120% | 106% | 104% | 114% | 107% | 109% | 98.3% | 122% | 96.6% | 77.6% |
| CCn1c2ccccc2c2cc(C(=O)c3ccc(C)c4ccccc34)ccc21 | 24% | 32% | 22.7% | 30.5% | 38% | 23.9% | 28.8% | 7.13% (active) | 8.9% (active) | 18.2% |
| CN(C)CCCOc1ccc2c(c1)c(C(=O)C(=O)NCCO)cn2Cc1ccccc1 | 114% | 102% | 104% | 84% | 116% | 99.2% | 90.5% | 59.8% | 106% | 102% |

— PubChem BioAssay (NCI)
